Assay results taken from ChEMBL document CHEMBL2218924, “A broad activity screen in support of a chemogenomic map for kinase signalling research and drug discovery” (Biochem J, 2013).

How the values were obtained:
[1] = target: Tyrosine-protein kinase SYK (Homo sapiens) (UniProt P43405); settings: at 10 µM
[2] = target: T1, Mitogen-activated protein kinase kinase kinase 7 (Homo sapiens) (UniProt O43318); settings: at 1 µM
T1 sequence (whole entry): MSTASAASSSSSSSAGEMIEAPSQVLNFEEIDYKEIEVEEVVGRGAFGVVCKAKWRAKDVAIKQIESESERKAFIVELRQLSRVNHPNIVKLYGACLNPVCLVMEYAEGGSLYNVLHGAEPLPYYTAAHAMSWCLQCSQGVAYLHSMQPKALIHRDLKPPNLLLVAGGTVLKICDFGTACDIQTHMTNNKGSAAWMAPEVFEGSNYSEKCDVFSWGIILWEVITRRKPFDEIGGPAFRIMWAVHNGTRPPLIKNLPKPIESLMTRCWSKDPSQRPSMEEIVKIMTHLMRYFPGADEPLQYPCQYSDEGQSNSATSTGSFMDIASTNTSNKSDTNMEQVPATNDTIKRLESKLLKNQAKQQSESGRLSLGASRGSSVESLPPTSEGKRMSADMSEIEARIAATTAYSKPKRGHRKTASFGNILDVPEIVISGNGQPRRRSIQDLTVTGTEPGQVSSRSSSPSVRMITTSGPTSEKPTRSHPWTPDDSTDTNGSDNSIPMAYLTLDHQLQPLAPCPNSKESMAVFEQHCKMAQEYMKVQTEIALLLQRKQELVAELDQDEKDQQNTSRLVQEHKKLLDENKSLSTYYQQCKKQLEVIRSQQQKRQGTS

[3] = target: T1, Mitogen-activated protein kinase kinase kinase 7 (Homo sapiens); settings: at 10 µM
[4] = target: T2, Serine/threonine-protein kinase TAO1 (Homo sapiens) (UniProt Q7L7X3); settings: at 1 µM
T2 sequence (whole entry): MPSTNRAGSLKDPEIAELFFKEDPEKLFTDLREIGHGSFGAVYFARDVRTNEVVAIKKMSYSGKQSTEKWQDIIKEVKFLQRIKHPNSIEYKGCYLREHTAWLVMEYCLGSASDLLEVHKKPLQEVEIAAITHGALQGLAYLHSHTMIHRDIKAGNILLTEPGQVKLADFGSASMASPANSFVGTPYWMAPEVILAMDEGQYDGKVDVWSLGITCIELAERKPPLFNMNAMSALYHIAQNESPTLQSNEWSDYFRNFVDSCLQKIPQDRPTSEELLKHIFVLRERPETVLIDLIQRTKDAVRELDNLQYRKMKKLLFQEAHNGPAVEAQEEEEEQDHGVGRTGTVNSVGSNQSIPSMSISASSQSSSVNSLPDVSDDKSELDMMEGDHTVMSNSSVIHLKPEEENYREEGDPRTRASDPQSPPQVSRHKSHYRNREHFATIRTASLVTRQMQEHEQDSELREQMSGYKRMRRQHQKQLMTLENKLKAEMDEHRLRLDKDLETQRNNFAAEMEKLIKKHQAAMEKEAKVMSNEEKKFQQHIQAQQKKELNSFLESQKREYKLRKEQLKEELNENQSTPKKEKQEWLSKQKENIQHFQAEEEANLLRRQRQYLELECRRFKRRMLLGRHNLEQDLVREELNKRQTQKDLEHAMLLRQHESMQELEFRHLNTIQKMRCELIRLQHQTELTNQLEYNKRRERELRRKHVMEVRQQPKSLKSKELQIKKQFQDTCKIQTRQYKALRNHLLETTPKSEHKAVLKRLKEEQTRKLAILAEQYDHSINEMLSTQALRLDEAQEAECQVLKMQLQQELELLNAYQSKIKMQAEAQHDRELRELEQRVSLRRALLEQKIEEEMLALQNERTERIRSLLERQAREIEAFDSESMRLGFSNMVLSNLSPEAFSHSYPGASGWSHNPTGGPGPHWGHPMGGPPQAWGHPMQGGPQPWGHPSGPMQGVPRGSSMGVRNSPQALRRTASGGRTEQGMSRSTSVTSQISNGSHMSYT

[5] = target: T2, Serine/threonine-protein kinase TAO1 (Homo sapiens); settings: at 10 µM
[6] = target: T3, Serine/threonine-protein kinase TAO2 (Homo sapiens) (UniProt Q9UL54); settings: at 1 µM
T3 sequence (whole entry): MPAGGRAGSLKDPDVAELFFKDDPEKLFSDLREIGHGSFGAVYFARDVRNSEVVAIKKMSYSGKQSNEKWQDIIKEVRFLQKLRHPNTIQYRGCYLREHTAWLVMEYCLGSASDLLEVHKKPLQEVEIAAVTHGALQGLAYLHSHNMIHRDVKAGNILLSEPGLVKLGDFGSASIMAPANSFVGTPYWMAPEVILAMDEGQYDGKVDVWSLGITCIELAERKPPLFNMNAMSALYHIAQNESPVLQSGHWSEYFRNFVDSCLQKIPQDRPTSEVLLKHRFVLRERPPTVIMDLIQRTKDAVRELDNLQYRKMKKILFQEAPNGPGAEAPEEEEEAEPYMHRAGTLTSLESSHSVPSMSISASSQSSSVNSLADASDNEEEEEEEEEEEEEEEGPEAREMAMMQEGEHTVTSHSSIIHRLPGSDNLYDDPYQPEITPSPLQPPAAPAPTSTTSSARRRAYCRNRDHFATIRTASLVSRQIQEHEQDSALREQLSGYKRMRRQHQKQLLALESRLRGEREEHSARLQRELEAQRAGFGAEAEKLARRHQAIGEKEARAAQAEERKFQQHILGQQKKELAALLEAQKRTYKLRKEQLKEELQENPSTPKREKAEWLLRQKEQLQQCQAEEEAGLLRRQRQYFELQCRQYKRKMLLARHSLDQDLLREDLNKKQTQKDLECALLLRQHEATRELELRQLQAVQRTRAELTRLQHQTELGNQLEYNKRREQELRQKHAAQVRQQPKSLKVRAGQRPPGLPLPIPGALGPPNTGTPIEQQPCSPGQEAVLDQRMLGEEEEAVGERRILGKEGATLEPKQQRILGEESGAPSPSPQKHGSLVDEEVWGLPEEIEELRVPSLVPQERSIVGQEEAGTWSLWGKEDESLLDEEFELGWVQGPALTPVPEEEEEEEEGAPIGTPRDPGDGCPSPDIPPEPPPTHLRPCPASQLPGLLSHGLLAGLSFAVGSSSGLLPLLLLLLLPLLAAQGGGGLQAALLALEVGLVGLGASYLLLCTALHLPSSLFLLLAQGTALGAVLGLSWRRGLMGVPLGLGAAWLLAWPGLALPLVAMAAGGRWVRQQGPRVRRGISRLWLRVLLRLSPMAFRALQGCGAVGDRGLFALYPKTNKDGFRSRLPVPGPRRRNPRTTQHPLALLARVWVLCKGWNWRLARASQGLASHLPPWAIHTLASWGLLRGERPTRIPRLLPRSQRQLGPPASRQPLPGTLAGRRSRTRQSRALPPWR

[7] = target: T3, Serine/threonine-protein kinase TAO2 (Homo sapiens); settings: at 10 µM
[8] = target: T4, Serine/threonine-protein kinase TAO3 (Homo sapiens) (UniProt Q9H2K8); settings: at 1 µM
T4 sequence (whole entry): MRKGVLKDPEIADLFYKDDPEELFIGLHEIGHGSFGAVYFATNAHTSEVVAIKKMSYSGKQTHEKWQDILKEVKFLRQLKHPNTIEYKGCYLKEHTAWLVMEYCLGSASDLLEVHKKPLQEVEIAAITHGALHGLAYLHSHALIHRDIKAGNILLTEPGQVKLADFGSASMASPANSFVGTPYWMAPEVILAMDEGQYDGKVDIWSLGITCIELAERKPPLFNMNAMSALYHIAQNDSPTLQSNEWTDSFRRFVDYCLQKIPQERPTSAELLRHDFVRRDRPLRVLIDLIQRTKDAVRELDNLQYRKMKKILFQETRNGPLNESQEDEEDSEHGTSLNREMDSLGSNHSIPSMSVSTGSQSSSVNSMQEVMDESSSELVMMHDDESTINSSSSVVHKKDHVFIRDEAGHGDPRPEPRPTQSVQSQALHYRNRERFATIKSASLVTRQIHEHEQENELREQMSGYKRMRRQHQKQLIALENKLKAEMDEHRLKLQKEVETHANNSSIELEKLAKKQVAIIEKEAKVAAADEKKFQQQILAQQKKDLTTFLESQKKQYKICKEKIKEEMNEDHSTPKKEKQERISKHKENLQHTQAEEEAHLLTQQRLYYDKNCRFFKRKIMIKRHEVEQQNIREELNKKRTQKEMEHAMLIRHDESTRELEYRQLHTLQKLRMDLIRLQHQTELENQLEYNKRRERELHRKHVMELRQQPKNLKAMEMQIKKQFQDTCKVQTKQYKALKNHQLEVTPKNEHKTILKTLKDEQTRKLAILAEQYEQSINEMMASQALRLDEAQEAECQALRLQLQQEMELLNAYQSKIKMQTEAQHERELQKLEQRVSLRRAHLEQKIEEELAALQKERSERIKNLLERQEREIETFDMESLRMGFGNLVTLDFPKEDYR

[9] = target: T4, Serine/threonine-protein kinase TAO3 (Homo sapiens); settings: at 10 µM
[10] = target: T5, Serine/threonine-protein kinase TBK1 (Homo sapiens) (UniProt Q9UHD2); settings: at 1 µM
T5 sequence (whole entry): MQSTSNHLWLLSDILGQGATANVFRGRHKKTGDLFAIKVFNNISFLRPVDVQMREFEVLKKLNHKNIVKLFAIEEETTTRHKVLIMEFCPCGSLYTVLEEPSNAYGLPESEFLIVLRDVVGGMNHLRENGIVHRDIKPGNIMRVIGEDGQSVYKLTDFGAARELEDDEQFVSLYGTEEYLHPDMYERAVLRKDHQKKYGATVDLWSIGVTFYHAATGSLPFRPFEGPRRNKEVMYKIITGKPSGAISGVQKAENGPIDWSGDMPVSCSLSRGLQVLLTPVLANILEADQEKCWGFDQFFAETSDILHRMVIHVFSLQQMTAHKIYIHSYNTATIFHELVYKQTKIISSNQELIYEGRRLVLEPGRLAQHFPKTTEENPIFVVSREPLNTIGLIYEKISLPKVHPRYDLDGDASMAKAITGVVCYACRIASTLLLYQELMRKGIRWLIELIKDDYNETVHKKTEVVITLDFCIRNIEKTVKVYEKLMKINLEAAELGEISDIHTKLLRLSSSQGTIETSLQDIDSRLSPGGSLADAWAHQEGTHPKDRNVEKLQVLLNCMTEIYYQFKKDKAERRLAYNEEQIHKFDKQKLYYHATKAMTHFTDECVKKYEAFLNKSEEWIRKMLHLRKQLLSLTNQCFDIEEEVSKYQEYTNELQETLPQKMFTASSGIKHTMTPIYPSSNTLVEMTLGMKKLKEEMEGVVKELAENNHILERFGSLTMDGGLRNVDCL

Nc1ccc2ncnc(NCCc3ccc(Oc4ccccc4)cc3)c2c1
residual activity [1]: 78%
residual activity [2]: 92%
residual activity [3]: 72%
residual activity [4]: 103%
residual activity [5]: 88%
residual activity [6]: 90%
residual activity [7]: 91%
residual activity [8]: 110%
residual activity [9]: 92%
residual activity [10]: 94%
